# Most compounds without a hit are left out; they make up all but 3.8% or so of the library.
# rRNA inh HTS: selective bacterial rRNA inhibition in E. coli | E. coli WT GFP vs humanized-ribosome RFP mutants, fluorescence, 24 h; stronger effect = lower value; DMSO median 0, no signal -100 | AID 720706 | 350,000 compounds, 1.6% hits | GFP signal change (wild-type ribosome), % (no concentration beside the values);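 active = significant combined selectivity score with lowered wild-type GFP, culture density cut under 30%, mutant RFP and density less affected; inactive = any of these conditions unmet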
# ADAM10 inh: inhibits human ADAM10. inhibition, % at 7 µM. recombinant ADAM10, EDANS/DABCYL FRET peptide cleavage, 3 h. 370,000 compounds, 0.62% hits. AID 720582;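 active = inhibition above a per-campaign cutoff equal to the mean of compounds falling between control-based bounds plus 3 SD, cut at about 20% in these data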
# ADAM17 inh: inhibits human ADAM17; AID 720648; 370,000 compounds, 0.83% hits; recombinant ADAM17, EDANS/DABCYL FRET peptide cleavage; inhibition, % at 6.95 µM;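 active = inhibition above the mean of compounds lying between control limits plus 3 SD, set per campaign, cut at about 8.5% in these data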
# proKLK7 act: proKLK7 (human) activation, primary screen; purified proKLK7, EDANS-DABCYL substrate fluorescence; 100% is mature enzyme control, 0% vehicle; AID 652039; 370,000 compounds, 0.9% hits; P49862; activation, % at 7 µM;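 active = activation above the mean of all tested compounds plus 3 SD, computed per campaign excluding outliers beyond control limits, cut at about 13% in these data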
# Target sequence (P49862 whole entry, looked up): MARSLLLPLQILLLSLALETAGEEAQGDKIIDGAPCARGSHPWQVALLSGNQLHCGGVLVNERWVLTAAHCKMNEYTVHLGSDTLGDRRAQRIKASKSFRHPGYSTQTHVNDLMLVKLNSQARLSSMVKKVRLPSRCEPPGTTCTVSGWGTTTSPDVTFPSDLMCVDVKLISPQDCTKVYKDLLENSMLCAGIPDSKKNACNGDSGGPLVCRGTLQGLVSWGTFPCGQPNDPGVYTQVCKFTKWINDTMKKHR
# FGF22 binding: FGF22 (human) thermal shift binding; Q9HCT0; recombinant FGF22 thermal shift, SYPRO orange fluorescence; percent of sucrose octasulfate shift, DMSO zero; activity (Tm shift, normalised), % at 9.99 µM; 340,000 compounds, 1.5% hits; AID 651658;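 active = mean Tm shift, scaled 0 neutral to 100 positive control, at about 1.3% or above, every replicate too, limit read from the data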
# Target sequence (Q9HCT0 whole entry, looked up): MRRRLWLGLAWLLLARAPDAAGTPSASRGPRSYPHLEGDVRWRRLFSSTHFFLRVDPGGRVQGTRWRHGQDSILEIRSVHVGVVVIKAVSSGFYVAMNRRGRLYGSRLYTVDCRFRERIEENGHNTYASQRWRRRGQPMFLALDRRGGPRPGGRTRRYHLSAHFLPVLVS
# ADAM10 confirm: confirmation of inhibitors of human ADAM10 | shares compounds with ADAM10 inh | ADAM10 QFRET peptide cleavage, EDANS fluorescence | inhibition, % at 6.95 µM | 2,100 compounds, 1% hits | AID 743208;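 active = inhibition above about 20% chosen separately for each screening run, limit read from the data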
# ADAM17 ctr: inhibits human ADAM17 in ADAM10 exosite counter-screen; 2,100 compounds, 0.5% hits; inhibition, % at 6.95 µM; shares compounds with ADAM10 inh; ADAM17 QFRET peptide cleavage, EDANS fluorescence;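 active = mean triplicate inhibition above the solvent-only control wells' mean plus 3 SD, cut at about 12% in these data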
# ADAM10 ctr: inhibits human ADAM10 in ADAM17 exosite counter-screen; inhibition, % at 6.95 µM; 2,900 compounds, 47% hits; AID 743256; recombinant ADAM10, EDANS/DABCYL FRET peptide cleavage, 3 h; shares compounds with ADAM17 inh;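 active = mean inhibition over the triplicate runs exceeds the activity threshold set in the earlier primary screen, cut at about 20% in these data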
# ADAM17 confirm: confirmation of inhibitors of human ADAM17. shares compounds with ADAM17 inh. recombinant ADAM17, EDANS/DABCYL QFRET peptide cleavage. inhibition, % at 6.95 µM. 2,900 compounds, 65% hits. AID 743257;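 active = mean inhibition across replicates above the hit cutoff set in the primary screen, cut at about 8.5% in these data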
# Hits are given with their value; – = inactive; · = no result shown.
SMILES,rRNA inh HTS,ADAM10 inh,ADAM17 inh,proKLK7 act,FGF22 binding,ADAM10 confirm,ADAM17 ctr,ADAM10 ctr,ADAM17 confirm
CNc1cc(-n2nc(C)cc2-c2ccccc2)ncn1,·,–,–,–,·,·,·,·,·
CC(C)(C)OC(=O)NCCCCCNC(=O)c1ncn(Cc2ccccc2)c1C(=O)NCCCCCNC(=O)OC(C)(C)C,–,20,13,–,–,–,–,31,16
Cn1cnc(S(=O)(=O)N2CC[C@@H]3[C@H]2c2cc(C4=CCCCC4)ccc2N[C@@H]3CO)c1,–,·,·,·,·,·,·,·,·
C[C@H]1CCCCO[C@@H](CN(C)Cc2ccccc2)[C@@H](C)CN([C@@H](C)CO)C(=O)c2cc(NC(=O)c3ccccc3)ccc2O1,–,·,·,·,–,·,·,·,·
CC(C)C[C@H](NC(=O)c1nc[nH]c1C(=O)NCCCCCNC(=O)OC(C)(C)C)C(=O)OCc1ccccc1,–,29,14,–,–,–,–,42,21
CC(C)(C)OC(=O)C(Cc1ccc(OC(C)(C)C)cc1)NC(=O)CNC(=O)OCc1ccccc1 (centres undefined),–,25,13,–,–,–,–,–,–
CCC(=O)N1C[C@@H](C)[C@H](OC)CN(C)C(=O)c2ccc(NC(=O)c3cnccn3)cc2OC[C@H]1C,–,·,·,·,–,·,·,·,·
CCCNC(=O)N1CC2(C1)[C@@H](c1ccccc1)[C@@H](CO)N2C(=O)C1CC1,–,·,·,·,–,·,·,·,·
C=CCN1C(=O)/C(=C/c2ccc(OCC(=O)O)cc2)S/C1=N/c1nccs1,·,–,–,–,–,·,·,·,·
COC(=O)c1cc(=O)n2c(-c3ccc(OC)cc3)csc2n1,·,–,–,–,·,·,·,·,·
CC(=O)c1cccc(NC(=S)NCCC2=CCCCC2)c1,·,–,–,–,·,·,·,·,·
CN(CC(=O)Nc1ccc(Cl)c(C(F)(F)F)c1)C(=O)CC1Sc2ccccc2NC1=O (centres undefined),–,33,14,–,–,–,–,26,13
CCS(=O)(=O)N1CCCCN2[C@@H](CO)[C@@H](c3ccc(C#CC(C)(C)O)cc3)[C@@H]2C1,–,·,·,·,–,·,·,·,·
C[C@@H]1CCCCO[C@H](CN(C)C(=O)c2ccccc2)[C@@H](C)CN([C@H](C)CO)C(=O)c2cc(NC(=O)CCCN(C)C)ccc2O1,–,·,·,·,–,·,·,·,·
O=C(/C=C/c1cccc(C(F)(F)F)c1)Nc1cccc(C(F)(F)F)c1,·,26,12,–,·,–,–,29,17
C[C@H](CO)N1C[C@H](C)[C@@H](CN(C)CC2CCCCC2)Oc2ccc(NC(=O)CCN3CCOCC3)cc2CC1=O,–,·,·,·,–,·,·,·,·
CO[C@H]1CN(C)C(=O)c2ccc(NS(=O)(=O)c3ccc(F)cc3)cc2OC[C@H](C)NC[C@@H]1C,–,·,·,·,–,·,·,·,·
O=c1c(O)c(-c2ccc(O)cc2)oc2cc(O)cc(O)c12,·,21,8.9,–,–,–,–,–,–
Cc1ccc(C)c(OCC(=O)N(C)CC(=O)Nc2ccc(Cl)c(C(F)(F)F)c2)c1,–,23,8.8,–,–,–,–,31,17
COCC(=O)Nc1ccc2c(c1)OC[C@H](C)N(Cc1ccccc1OC)C[C@H](C)[C@@H](OC)CN(C)C2=O,–,·,·,·,–,·,·,·,·
CC(C)CN1C(=O)c2ccc(C(=O)Nc3ccccc3C(=O)O)cc2C1=O,–,–,–,–,–,·,·,·,·
Cc1cccc(NC(=O)Cn2c(=O)n(CCc3c[nH]c4ccccc34)c(=O)c3cccnc32)c1,–,20,10,–,–,–,–,27,17
O=C(Nc1ccccc1N1CCCCC1)c1ccc(F)cc1,·,–,–,–,·,·,·,·,·
N#C/C(=C/c1ccc(Br)s1)C(=O)NCCc1c[nH]c2ccccc12,·,–,–,–,–,·,·,·,·
CC(C)(C)OC(=O)NCCCCCNC(=O)c1[nH]cnc1C(=O)N[C@@H](Cc1ccccc1)C(=O)OCc1ccccc1,–,23,11,–,–,–,–,41,21
SMILES,rRNA inh HTS,ADAM10 inh,ADAM17 inh,proKLK7 act,FGF22 binding,ADAM10 confirm,ADAM17 ctr,ADAM10 ctr,ADAM17 confirm
CC(C)(C)c1ccc(OCCC(=O)Nc2cccc(S(=O)(=O)N3CCOCC3)c2)cc1,–,32,15,–,–,–,–,32,19
Cc1nc(-c2ccc(F)cc2)c(CC(=O)N(C)CC(=O)Nc2ccc(Cl)c(C(F)(F)F)c2)s1,–,32,19,–,–,–,–,25,14
CCc1ccc(NC(=O)C2CCN(S(=O)(=O)c3ccc4c(c3)NC(=O)C(C)S4)CC2)cc1 (centres undefined),–,26,14,–,–,–,–,21,11
O=[N+]([O-])c1ccc(N/N=C/c2ccc(O)c(O)c2O)c(S(=O)(=O)N2CCOCC2)c1,–,–,–,–,–,·,·,·,·
Cc1noc(C)c1COc1ccc(C(=O)OCC(=O)Nc2cccc(S(=O)(=O)N3CCOCC3)c2)cc1,·,25,11,–,·,–,–,29,13
COC(=O)[C@@]12C[C@@H](CC(=O)NCCCCc3ccccc3)C(=O)N(Cc3ccc4c(c3)OCO4)C1=CCC(C)(C)C2,–,27.3,16.7,–,–,–,–,28.5,15.0
Cc1cccc(NC(=O)c2nc[nH]c2C(=O)N[C@@H](C)c2ccccc2)c1,–,26.2,10.0,–,–,–,–,29.1,14.6
COc1ccccc1NC(=O)c1c(Nc2ccccc2C)sc(C(=O)Nc2cccc(Cl)c2)c1N,–,21,10,–,–,28,–,–,14
C[C@H](CO)N1C[C@H](C)[C@@H](CN(C)C(=O)Nc2ccccc2C(F)(F)F)OCc2ccccc2-c2ccccc2C1=O,–,·,·,·,·,·,·,·,·
O=C(CSc1nnc(SCc2cccc3ccccc23)s1)Nc1ccc(S(=O)(=O)Nc2nccs2)cc1,·,35,11,–,·,–,–,26,11
O=C1C=C(c2cccc(Cl)c2O)C[C@@H](c2ccc(Cl)cc2)C1,–,21.6,13.9,–,–,–,–,21.9,13.0
COCC(=O)Nc1ccc2c(c1)C(=O)N(C)[C@H]1CC[C@@H](CC(=O)NCCc3ccncc3)O[C@H]1CO2,–,·,·,·,–,·,·,·,·
COc1ccc2c3c(n(C)c2c1)[C@H](CO)N(Cc1cccc(F)c1)CC31CCN(C)CC1,–,·,·,·,–,·,·,·,·
Cc1ccc(C)c(-n2cc(CNCCc3cnccn3)c(-c3ccccc3)n2)c1,–,–,–,–,–,·,·,·,·
